According to PubChem BioAssay (EPA / NIEHS):
Activity calls are given as the source filed them. How the source made its calls: active means hit-call score of the fitted dose curve at least 0.9, where 1 is the maximum; inactive means score below 0.9.

Read-out: Cellular tumor antigen p53 (Homo sapiens) (UniProt P04637)
Assay: LTEA_HepaRG_TP53: Life Technologies and Expression Analysis (LTEA) Assay for Tumor Protein P53 (TP53) using HepaRG (AID 2283537)
Details: mRNA level, 48 h; actives raise or lower the signal
In short: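 Differentiated HepaRG cells in serum-free induction medium exposed 48 h in duplicate to 8 half-log concentrations, top 100 uM, 0.5% DMSO. TP53 mRNA by TaqMan qRT-PCR (Fluidigm), normalized to ACTB, GAPDH, POLR2A; fitted bidirectionally versus DMSO.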

Cellular tumor antigen p53 (Homo sapiens), sequence (P04637 whole entry, looked up): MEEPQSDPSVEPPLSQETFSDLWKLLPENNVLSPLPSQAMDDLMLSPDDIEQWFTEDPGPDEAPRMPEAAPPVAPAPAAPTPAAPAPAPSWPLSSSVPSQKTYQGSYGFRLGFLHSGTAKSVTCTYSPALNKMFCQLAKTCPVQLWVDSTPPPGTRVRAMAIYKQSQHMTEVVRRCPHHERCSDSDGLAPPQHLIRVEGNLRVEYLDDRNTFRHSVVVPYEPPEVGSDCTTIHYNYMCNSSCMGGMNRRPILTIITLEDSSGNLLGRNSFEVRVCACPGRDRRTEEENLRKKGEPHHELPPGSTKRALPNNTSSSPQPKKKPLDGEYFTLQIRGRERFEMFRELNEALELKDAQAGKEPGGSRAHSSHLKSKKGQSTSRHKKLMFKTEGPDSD

| SMILES | outcome |
| --- | --- |
| CCOP(=S)(OCC)SCSC(C)(C)C | inactive |
| CCCCCCCCCc1ccc(O)cc1 | inactive |
| Cc1cccc([N+](=O)[O-])c1 | inactive |
| CC(C)(c1ccccc1)c1ccc(O)cc1 | inactive |
| c1cc2ccc3cccc4ccc(c1)c2c34 | inactive |
| ClC1=C(Cl)[C@]2(Cl)[C@@H]3[C@@H]4C[C@@H]([C@H]5O[C@@H]45)[C@@H]3[C@@]1(Cl)C2(Cl)Cl | inactive |
| C[C@]12CCC(=O)C=C1CC[C@@H]1[C@@H]2CC[C@@]2(C)[C@H]1CC[C@]2(C)O | inactive |
| Clc1ccc(C(Cl)(Cl)Cl)cc1 | inactive |
| CCCCCCCCOC(=O)c1ccccc1C(=O)OCCCCCCCC | inactive |
| ClC(Cl)=C(c1ccc(Cl)cc1)c1ccc(Cl)cc1 | inactive |
| Nc1ccc(-c2ccc(N)cc2)cc1 | inactive |
| O=S(=O)(O)C(F)(F)C(F)(F)C(F)(F)C(F)(F)C(F)(F)C(F)(F)F | inactive |
| C[C@]12CCC(=O)C=C1CC[C@@H]1[C@@H]2CC[C@]2(C)C(=O)CC[C@@H]12 | inactive |
| CCOC(=O)C(O)(c1ccc(Cl)cc1)c1ccc(Cl)cc1 | inactive |

Read-out: UDP glucuronosyltransferase (UGT1A1), UGT1A1 (gene 54658)
Assay: LTEA_HepaRG_UGT1A1: Life Technologies and Expression Analysis (LTEA) Assay for UDP glucuronosyltransferase (UGT1A1) using HepaRG (AID 2283538)
Details: mRNA level, 48 h; actives raise or lower the signal
In short: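 HepaRG cells, 0.5% DMSO vehicle, 48 h exposure in serum-free induction medium to 8-point half-log series topping at 100 uM, in duplicate. UGT1A1 mRNA by Fluidigm qRT-PCR, normalized to ACTB/GAPDH/POLR2A; bidirectional fit versus DMSO.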

| SMILES | outcome | AC50 |
| --- | --- | --- |
| C=CC(N)=O | inactive |  |
| Oc1ccc(C(c2ccc(O)cc2)(C(F)(F)F)C(F)(F)F)cc1 |  | 87.5 µM (active) |
| CCCCCCOC(=O)c1ccccc1C(=O)OCCCCCC |  | 62 µM (active) |
| CCC(=O)O[C@H]1CC[C@H]2[C@@H]3CCC4=CC(=O)CC[C@]4(C)[C@H]3CC[C@]12C |  | 5.32 µM (active) |
| CC(C)(O)C(=O)Nc1ccc([N+](=O)[O-])c(C(F)(F)F)c1 | inactive |  |
| CC1=C2C[C@H]3[C@@H](CC=C4C[C@@H](O)CC[C@@]43C)[C@@H]2CC[C@]12O[C@@H]1C[C@H](C)CN[C@H]1[C@H]2C | inactive |  |
| Cc1cc(O)ccc1Cl | inactive |  |
| Nn1cnnc1 | inactive |  |
| O=C(O)C(F)(F)C(F)(F)C(F)(F)C(F)(F)C(F)(F)C(F)(F)C(F)(F)C(F)(F)F |  | 85.4 µM (active) |
| Cc1cccc(C)c1N | inactive |  |
| O=C(NC(=O)c1c(F)cccc1F)Nc1cc(Cl)c(OC(F)(F)C(F)F)c(Cl)c1 | inactive |  |
| O=C(NC(=O)c1cc(F)c(F)cc1Cl)Nc1cc(F)ccc1N1CCC(C(=O)O)CC1 | inactive |  |
| O=C(O)C(F)(F)C(F)(F)C(F)(F)C(F)(F)C(F)(F)F | inactive |  |
| CCOP(=S)(OCC)SCSC(C)(C)C | inactive |  |
| CCCCCCCCCc1ccc(O)cc1 |  | 32.5 µM (active) |
| ClC1=C(Cl)[C@]2(Cl)[C@@H]3[C@@H]4C[C@@H]([C@H]5O[C@@H]45)[C@@H]3[C@@]1(Cl)C2(Cl)Cl |  | 1.65 µM (active) |
| C[C@]12CCC(=O)C=C1CC[C@@H]1[C@@H]2CC[C@@]2(C)[C@H]1CC[C@]2(C)O |  | 10.9 µM (active) |
| Clc1ccc(C(Cl)(Cl)Cl)cc1 | inactive |  |
| ClC(Cl)=C(c1ccc(Cl)cc1)c1ccc(Cl)cc1 |  | 13.1 µM (active) |
| Nc1ccc(-c2ccc(N)cc2)cc1 | inactive |  |
| O=S(=O)(O)C(F)(F)C(F)(F)C(F)(F)C(F)(F)C(F)(F)C(F)(F)F |  | 38.6 µM (active) |
